The values that follow come from PubChem BioAssay (NCATS).

Experiment [1] in a line: Primary qHTS for inhibitors of SARS-S pseudo-typed particle cell entry (AID 1479145). For activity change, negative = inhibition: % is set by controls: 0 for no effect and ±100 for the full control effect. Note: nearly all actives have a fitted effect of over 45% in size. As to conditions: outcome: dose series up to 57.1 µM unless noted. Background: qHTS replaces the single test concentration by a dilution series.
Experiment [2] is described as follows: Primary qHTS for Huh7 cytotoxicity: counterscreen for inhibitors of MERS-S pseudotyped particle cell entry (AID 1479147). For activity change, negative = cytotoxicity: % is set by controls: 0 for no effect and ±100 for the full control effect. Conditions: outcome: dose series up to 57.1 µM unless noted.
The nature of experiment [3]: Primary qHTS for inhibitors of MERS-S pseudo-typed particle cell entry (AID 1479149). For activity change, negative = inhibition: % is set by controls: 0 for no effect and ±100 for the full control effect. Note: nearly all actives have a fitted effect of over 60% in size. As to conditions: outcome: dose series up to 57.1 µM unless noted.
Experiment [4] is described as follows: Primary qHTS for Vero E6 cytotoxicity: counterscreen for inhibitors of SARS-S pseudo-typed particle cell entry (AID 1479150). For activity change, negative = cytotoxicity: % is set by controls: 0 for no effect and ±100 for the full control effect. As to conditions: outcome: dose series up to 57.1 µM unless noted.
The nature of experiment [5]: Cytotoxicity counterscreen for inhibitors of SARS-CoV-2 cell entry (AID 1645845). Note: nearly all actives have a fitted effect of over 50% in size. Conditions: outcome: dose series up to 57.1 µM unless noted. Summed up:
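Expi293F/hACE2 cells seeded overnight; cpd pin-transferred in DMSO, 1 h preincubation, + media, 48 h 37 C 5% CO2; ATPLite 1step luminescence; normalized to cells and no cells.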

A short description of experiment [6]: Primary qHTS to identify inhibitors of SARS-CoV-2 cell entry (AID 1645846). Note: nearly all actives have a fitted effect of over 45% in size. As to conditions: SARS-CoV-2 pseudovirus cell entry assay, luminescence; activity change, negative = inhibition: at 57.1 µM (top of the series) unless noted. In short, it runs like this: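 Data are normalized to wells receiving SARS-CoV-2-S pseudoparticles and those given bald particles. Entry signal was luciferase luminescence in stable hACE2 Expi293F cells, 48 hr post-infection, after 1 hr compound pretreatment.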

The structures appear in SMILES notation. Where “and” joins values, the source holds several entries; their conditions need not be identical. Identical values can stand only once. Results filed as inconclusive are left out. Calls of active or inactive are those of the source. Calls come from the whole dose curve.

On to `NC(=O)c1nc(F)c[nH]c1=O`, for which the Potency result in experiment [1], in experiment [2], in experiment [3], in experiment [4] and in experiment [5] was “inactive” throughout. Moreover, the activity change, negative = inhibition in experiment [6] is -11.1% and -27.4%.
For the compound `CN(C)/C(N)=N/C(=N)N`, the outcome in experiment [1], in experiment [2], in experiment [3], in experiment [4], in experiment [5] and in experiment [6] was “inactive [setting not given]” throughout.
Regarding `CC[C@H]1OC(=O)[C@H](C)[C@@H](O[C@H]2C[C@@](C)(OC)[C@@H](O)[C@H](C)O2)[C@H](C)[C@@H](O[C@@H]2O[C@H](C)C[C@H](N(C)C)[C@H]2O)C(C)(O)C[C@@H](C)/C(=N\OCOCCOC)[C@H](C)[C@@H](O)[C@]1(C)O` (some centres not stated), the Potency entry in experiment [1], in experiment [2], in experiment [3], in experiment [4], in experiment [5] and in experiment [6] was “inactive” each time.
On to `COc1ccc(C(=O)N2CCN(c3ccc4c(c3)CCC(=O)N4)CC2)cc1OC`, for which the Potency result in experiment [1], in experiment [2], in experiment [3], in experiment [4] and in experiment [5] was “inactive” throughout. Moreover, the activity change, negative = inhibition in experiment [6] is 3.69% and -19.3%.
Consider `CC(/C=C1\SC(=S)N(CC(=O)O)C1=O)=C\c1ccccc1`, for which the Potency entry in experiment [1], in experiment [2], in experiment [3], in experiment [4], in experiment [5] and in experiment [6] was “inactive” each time.
Regarding `COCC1=C(C(=O)O)N2C(=O)[C@@H](NC(=O)/C(=N\OC)c3csc(N)n3)[C@H]2SC1`, the Potency entry in experiment [1], in experiment [2], in experiment [3], in experiment [4] and in experiment [5] was “inactive” each time. Moreover, in experiment [6], the activity change, negative = inhibition is -16.5%.
Take `C=CC1=C(C(=O)O)N2C(=O)[C@@H](NC(=O)/C(=N\OCC(=O)O)c3csc(N)n3)[C@H]2SC1`: the Potency entry in experiment [1], in experiment [2], in experiment [3], in experiment [4] and in experiment [5] was “inactive” in each case. Also, in experiment [6], the activity change, negative = inhibition is -7.67%.
On to `CCC(=O)NC[C@@H]1C[C@H]1c1cccc2c1CCO2`, for which the Potency result in experiment [1], in experiment [2], in experiment [3], in experiment [4] and in experiment [5] was “inactive” throughout. Moreover, the activity change, negative = inhibition in experiment [6] was -21.9%.
For the compound `C[C@]12CCC3=C4CCC(=O)C=C4CC[C@H]3[C@@H]1CC[C@@]2(O)CC#N`, the Potency entry in experiment [1], in experiment [2], in experiment [3], in experiment [4] and in experiment [5] was “inactive” throughout. In addition, the activity change, negative = inhibition in experiment [6] was -3.65%.
Take `NCCCC[C@H](N)C(=O)O`: the outcome was “inactive [at 0.573 µM]” in experiment [1], “inactive [at 0.573 µM]” in experiment [2], “inactive [at 0.573 µM]” in experiment [3] and “inactive [at 0.702 µM]” in experiment [6]. The activity change, negative = cytotoxicity in experiment [4] was 2.08% [at 0.573 µM] (inactive); in experiment [5], 2.36% [at 0.702 µM] (inactive).
For `COc1ccc(CC(C)(C)NC[C@H](O)c2cc(O)cc3c2OCC(=O)N3)cc1`, the Potency result in experiment [1], in experiment [2], in experiment [3], in experiment [4] and in experiment [5] was “inactive” each time. The activity change, negative = inhibition in experiment [6] stood at 2.79%.
As for `C=C1/C(=C/C=C2\CCC[C@]3(C)[C@@H]([C@H](C)/C=C/C=C/C(O)(CC)CC)CC[C@@H]23)C[C@@H](O)C[C@@H]1O`, the Potency entry in experiment [1], in experiment [2], in experiment [3], in experiment [4] and in experiment [5] was “inactive” throughout. For the same compound, the activity change, negative = inhibition in experiment [6] is -5.54%.
`C[C@@H]1C[C@H]2[C@@H]3C[C@H](F)C4=CC(=O)C=C[C@]4(C)[C@@]3(F)[C@@H](O)C[C@]2(C)[C@@]1(O)C(=O)COC(=O)C(C)(C)C`: the Potency result in experiment [1], in experiment [2], in experiment [3], in experiment [4], in experiment [5] and in experiment [6] was “inactive” in each case.
Regarding `COC(=S)NCCn1c([N+](=O)[O-])cnc1C`, the Potency entry in experiment [1], in experiment [2], in experiment [3], in experiment [4] and in experiment [5] was “inactive” each time. The activity change, negative = inhibition in experiment [6] is -22.7%.
Take `CCCCCCCCCCCCCCCCOc1nc2ccc(C)cc2c(=O)o1`: the Potency entry in experiment [1], in experiment [2], in experiment [3], in experiment [4] and in experiment [5] was “inactive” in each case. For the same compound, the activity change, negative = inhibition in experiment [6] was -28.4%.
Turning to `OC[C@H]1O[C@@H](c2ccc(F)c(Cc3cc4ccccc4s3)c2)[C@H](O)[C@@H](O)[C@@H]1O`, the Potency entry in experiment [1], in experiment [2], in experiment [3], in experiment [4] and in experiment [5] was “inactive” each time. The activity change, negative = inhibition in experiment [6] was -24.7%.
As for `CN(CCCCCCN(C)C(=O)Oc1ccc[n+](C)c1)C(=O)Oc1ccc[n+](C)c1`, the Potency result in experiment [1], in experiment [2], in experiment [3], in experiment [4] and in experiment [5] was “inactive” in each case. Moreover, in experiment [6], the activity change, negative = inhibition was -28.5%.
With `NC(C(=O)NC1C(=O)N2C(C(=O)O)=C(CSc3cn[nH]n3)CSC12)c1ccc(O)cc1` (configuration not stated), the Potency result in experiment [1], in experiment [2], in experiment [3], in experiment [4] and in experiment [5] was “inactive” in each case. The activity change, negative = inhibition in experiment [6] is -22%.
On to `COc1cc2c(cc1OC)[C@@H](Cc1cc(OC)c(OC)c(OC)c1)[N+](C)(CCCOC(=O)CC/C=C/CCC(=O)OCCC[N+]1(C)CCc3cc(OC)c(OC)cc3[C@H]1Cc1cc(OC)c(OC)c(OC)c1)CC2` (some centres not stated), for which the Potency entry in experiment [1], in experiment [2], in experiment [3], in experiment [4] and in experiment [5] was “inactive” throughout. In addition, the activity change, negative = inhibition in experiment [6] is -24%.
Take `CC1(O)CCC(C(C)(C)O)CC1` (configuration not stated): the Potency result in experiment [1], in experiment [2], in experiment [3], in experiment [4], in experiment [5] and in experiment [6] was “inactive” in each case.
For `C[C@H]1CN(C[C@H](Cc2ccccc2)C(=O)NCC(=O)O)CC[C@@]1(C)c1cccc(O)c1`, the Potency entry in experiment [1], in experiment [2], in experiment [3], in experiment [4] and in experiment [5] was “inactive” throughout. Moreover, the activity change, negative = inhibition in experiment [6] is -6.59% and -17.3%.
In the case of `O=C(OCCO)c1ccccc1O`, the Potency result in experiment [1], in experiment [2], in experiment [3], in experiment [4] and in experiment [5] was “inactive” in each case. Further, the activity change, negative = inhibition in experiment [6] was -11%.
